# BAZ2B block = qHTS Assay for Inhibitors of BAZ2B; 360,000 tested, 4.4% active; Bromodomain adjacent to zinc finger domain protein 2B (Homo sapiens), Q9UIF8; Potency, µM (top dose mostly 114 µM), inactives show at the top dose activity change, negative = inhibition, hits mostly inhibitors; AID 504333, 2011; AlphaScreen BAZ2B-H3K14Ac peptide displacement; note: % is set by controls: 0 for no effect and ±100 for the full control effect; nearly all actives have a fitted effect of over 60% in size
#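 Inhibition is scored as reduced AlphaScreen emission. The BAZ2B/b-H3(5-23)K14Ac complex (50 nM each) in PBS pH 7.4, 0.01% Tween-20 meets compound (up to 110 uM) for 30 min at RT before bead addition.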
# L3MBTL1 block = qHTS Assay for the Inhibitors of L3MBTL1; Potency, µM (titrated, usually from 57.1 µM), inactives show at the highest dose activity, negative = inhibition, usual class: inhibitors; 230,000 tested, 0.66% active; Lethal(3)malignant brain tumor-like protein 1 (Homo sapiens), Q9Y468; AlphaScreen L3MBTL1–H3K9me1 peptide binding; note: % is set by controls: 0 for no effect and ±100 for the full control effect; nearly all actives have a fitted effect of over 60% in size
# Target sequence (Q9Y468 whole entry, looked up): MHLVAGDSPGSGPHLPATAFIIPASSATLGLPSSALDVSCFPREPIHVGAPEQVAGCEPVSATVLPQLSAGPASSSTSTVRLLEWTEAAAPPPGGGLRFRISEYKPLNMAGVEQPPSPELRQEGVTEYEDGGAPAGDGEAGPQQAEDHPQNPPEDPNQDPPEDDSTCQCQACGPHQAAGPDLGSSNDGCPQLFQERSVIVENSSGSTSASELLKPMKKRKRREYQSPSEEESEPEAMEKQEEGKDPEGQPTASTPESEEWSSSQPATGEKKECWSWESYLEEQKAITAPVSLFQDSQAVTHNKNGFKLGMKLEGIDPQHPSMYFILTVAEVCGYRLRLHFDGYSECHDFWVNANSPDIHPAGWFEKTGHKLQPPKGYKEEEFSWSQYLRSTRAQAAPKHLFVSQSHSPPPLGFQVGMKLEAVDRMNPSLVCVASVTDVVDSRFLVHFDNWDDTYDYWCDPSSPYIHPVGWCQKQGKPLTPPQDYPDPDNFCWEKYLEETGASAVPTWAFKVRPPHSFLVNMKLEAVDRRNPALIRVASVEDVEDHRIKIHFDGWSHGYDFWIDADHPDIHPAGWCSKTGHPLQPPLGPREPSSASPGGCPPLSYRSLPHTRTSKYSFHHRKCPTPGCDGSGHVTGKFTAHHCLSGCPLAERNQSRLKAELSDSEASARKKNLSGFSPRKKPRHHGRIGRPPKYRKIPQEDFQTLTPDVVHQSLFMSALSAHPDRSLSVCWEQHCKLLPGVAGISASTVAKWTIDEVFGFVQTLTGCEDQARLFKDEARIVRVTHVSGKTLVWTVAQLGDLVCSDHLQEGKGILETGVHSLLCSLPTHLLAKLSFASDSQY
#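 L3MBTL1 50 nM + b-AHA-H3(1-15)K9me1 75 nM, 30 min RT; compound added, 30 min RT; streptavidin donor/Ni-chelate acceptor beads 10 ug/mL each final, 30 min RT dark; AlphaScreen read.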
# GLS inh = qHTS for Inhibitors of Glutaminase (GLS) | Glutaminase kidney isoform, mitochondrial (Homo sapiens), O94925 | GLS enzymatic activity, qHTS titration | Potency, µM (doses to about 45.5 µM), inactives show top-dose activity change, negative = inhibition, actives largely listed as inhibitors | 410,000 tested, 0.21% active | AID 624170, 2012; note: % is set by controls: 0 for no effect and ±100 for the full control effect
#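 hKGA in 45 mM KH2PO4 (pH 8.2), 0.02% Tween-20 with compound, then 1mM L-Glutamine (stock as added) plus glutamate oxidase/HRP/Amplex red coupling mix. Fluorescence read initially and after 30 min at RT; signal change reflects glutamate formation.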
# HP1b binding inh = HTS for Inhibitors of HP1-beta Chromodomain Interactions with Methylated Histone Tails | AlphaScreen HP1-beta / biotin-H3K9me3 peptide binding | Potency, µM (titrated, usually from 114 µM), inactives show top-dose activity change, negative = inhibition, hits mostly inhibitors | 390,000 tested, 0.56% active; note: nearly all actives have a fitted effect of over 70% in size
#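 HP1-beta protein (50 nM final) preincubated 30 min at room temperature with biotinylated H3(1-18)K9me3 peptide (50 nM) in PBS pH 7.4, 0.01% Tween-20, then compound added for 30 min. AlphaScreen streptavidin donor/nickel chelate acceptor beads (10 ug/mL final), 30 min dark, luminescence read.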
# G9a inh = qHTS Assay for Inhibitors of Histone Lysine Methyltransferase G9a; G9a H3K9 monomethylation, AlphaScreen, 2 h; 350,000 tested, 8.8% active; AID 504332, 2011; Histone-lysine N-methyltransferase EHMT2 (Homo sapiens), Q96KQ7; Potency, µM (series often up to 102 µM), inactives show top-dose activity, negative = inhibition, usual class: inhibitors; note: % is set by controls: 0 for no effect and ±100 for the full control effect; nearly all actives have a fitted effect of over 75% in size
#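 Methyltransferase reactions run at room temperature for 2 h (20 nM enzyme, 500 nM biotin-H3K9 peptide, 20 uM SAM) after a 15 min compound preincubation; product detected by AlphaScreen beads and anti-H3K9me1 antibody.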
# JMJD2A Tudor inh = qHTS Assay for Inhibitors of JMJD2A-Tudor Domain; AID 504339, 2011; Potency, µM (top dose mostly 114 µM), for the others: top-dose activity change, negative = inhibition, hits mostly inhibitors; 390,000 tested, 4.4% active; AlphaScreen JMJD2A-Tudor / H3K4me3 peptide binding; Lysine-specific demethylase 4A (Homo sapiens), O75164; note: % is set by controls: 0 for no effect and ±100 for the full control effect; nearly all actives have a fitted effect of over 50% in size
# * marks the source's active call; other numbers are inactive results; u = inconclusive; x = not tested or not shown; [ ] = another dose, or the depositor's remark. Most compounds without a hit are left out; they make up all but 10% or so of the library. Calls come from the whole dose curve; as a rule, active = well fitted curve in the direction sought with a large enough effect; inconclusive = small, poorly fitted or top-dose-only effect, or another doubt; inactive = no such curve, though single readings can be large; an effect the other way counts as inactive or inconclusive. Potency is the fitted concentration of half-maximal effect.
SMILES,BAZ2B block,L3MBTL1 block,GLS inh,HP1b binding inh,G9a inh,JMJD2A Tudor inh
Cc1ccc(C(=O)/C=C/C(=O)c2ccc(C)cc2)cc1,6%,13%,2.8µM*,u,1.6µM*,-23%
CCOc1ccc(CCNC(=O)CN2C(=O)COc3ccc(S(=O)(=O)N4CCC(C)CC4)cc32)cc1,-6%,x,6%,25%,10%[59 µM],-6%
CCOC(=O)N1CCC(N2C(=O)c3ccc(C(=O)NCc4ccco4)cc3C2=O)CC1,0%,-14%,-3%,3%,71µM*,-15%
O=C1C=C(O)c2c(O)cc(O)c(O)c2C1=O,x,x,u,u,x,1.6µM*
COc1ccc(OC)c(-n2c(-c3cc(-c4ccco4)[nH]n3)n[nH]c2=S)c1,-2%,-4%,u,-6%,0%,u
Cc1cccc(NC(=S)NNC(=O)c2csc(C(C)C)c2)c1,5%,17%[11.4 µM],17%,-3%,u,-27%
COc1cc(C(=S)N2CCOCC2)ccc1OS(=O)(=O)c1ccc(C)cc1,-33%,-2%,-9%,32%,13%[59 µM],-9%
CCN(CCN(C)C)C(=O)c1ccc2c(c1NCCO)C(=O)c1ccccc1C2=O,50µM*,x,-23%,u,16µM*,-28%
CSc1ccccc1NC(=O)c1ccc(N2CC3CC(C2)c2cccc(=O)n2C3)c(NC(=O)c2cccnc2)c1 (stereo unspecified),-19%,x,1%,28%,71µM*,-6%
O=C(NC(C(=O)N/N=C/c1cc([N+](=O)[O-])ccc1O)c1n[nH]c(=O)c2ccccc12)c1ccccc1 (stereo unspecified),32µM*,x,-9%,4%,u,45µM*
COc1ccc(C(=O)Nc2ccc(NC(=O)c3cccc(F)c3)cn2)cc1,u,x,-2%,98%,45µM*,u
NC(=S)N/N=C/c1ccc(-c2cc(Cl)cc(Cl)c2)o1,-33%,x,21%,9%,13µM*,-35%
CC(C)Cn1c(C23CC4CC(CC(C4)C2)C3)n[nH]c1=S,u,-4%,u,23%,3.2µM*,56µM*
O=C(Cn1c(=O)c2cccn2c2ccc(F)cc21)NCCCN1CCN(c2ccccc2F)CC1,-31%,x,0%,25%,45µM*,-20%
CCCOc1cccc(C2/C(=C(/O)c3ccc(OC)cc3)C(=O)C(=O)N2CCN(C)C)c1 (stereo unspecified),2%,-3%,25%,17%,50µM*,-26%
CCc1cc(C(=O)NNC(=S)Nc2cccc(C)c2)cs1,-2%,66%,1%,5%,10µM*,-16%
Cc1cc(Nc2ccccc2)n(-c2ccc(Br)cc2)n1,8%,x,9%,17%,50µM*,6%
CCN1C(=O)/C(=C/C=C2/Sc3ccccc3N2CCO)SC1=S,-33%,-7%,0%,-21%,45µM*,-18%
CN1C(C(=O)c2ccccc2)=C(NC(=O)c2ccccc2Br)c2ccccc2S1(=O)=O,u,x,5%,25%,u,-24%
CCCCn1c(-c2csc3c2CCC(C)C3)n[nH]c1=S (stereo unspecified),-7%,-6%,u,6%,24%[59 µM],-27%
C/C(=N\NC(=O)c1ccc(Cl)c(Cl)c1)c1ccccn1,7.9µM*,x,-1%,22%[57 µM],-9%,u
COc1ccccc1N=Nc1nc(-c2ccccc2)c(-c2ccccc2)[nH]1,10µM*,u,-12%,-71%,u,7.1µM*
CC(=O)N1CCc2cc(S(=O)(=O)CCC(=O)Nc3ccc(Cl)cc3F)ccc21,-20%,x,-6%,49%,71µM*,-10%
COc1cc(C(c2c(C)[nH][nH]c2=O)c2c(C)[nH][nH]c2=O)cc([N+](=O)[O-])c1O,u,x,u,u,u,45µM*
O=C(CSc1nnc(-c2ccccc2)n1-c1ccc(Cl)cc1)NNC(=S)Nc1ccccc1,-5%,-2%,14%,31%,10µM*,-6%[57.1 µM]
SMILES,BAZ2B block,L3MBTL1 block,GLS inh,HP1b binding inh,G9a inh,JMJD2A Tudor inh
Cc1ccc2oc(=O)c(/C=C(\O)C(C)(C)C)nc2c1,u,-20%,-22%,37%,u,-6%
CCOC(=O)c1[nH]c2ccc(Cl)cc2c1NC(=O)/C=C/c1ccc2c(c1)OCO2,-7%,5%,2%,35%,51%[59 µM],-9%
CS(=O)(=O)N1CCN(Cc2ccccc2C(F)(F)F)CC1,3%,5%,-17%,30%,14%[59 µM],-16%[11.4 µM]
Cc1cc(/C=c2\sc3nc4ccccc4n3c2=O)c(C)n1-c1ccc(C(=O)O)cc1,u,-9%,-4%,-17%,25µM*,-23%
O=C(Nc1ccccc1-c1ccccc1)c1ccc(Cl)c([N+](=O)[O-])c1,-23%,-16%,-2%,11%,u,-13%
CCOC(=O)c1ccc(N2C(=O)CC(N3CCN(Cc4ccccc4)CC3)C2=O)cc1 (stereo unspecified),4%,3%,5%,13%,-8%,-10%
Cc1ccc(S(=O)(=O)NCCc2nnc3ccc(SCc4ccccc4C)nn23)cc1,-8%,x,u,49%,-28%[59 µM],-33%
FC(F)Oc1ccc(-c2csc(NNC3=NCCCCC3)n2)cc1,u,-20%,u,u,13µM*,u
O=[N+]([O-])c1cccc(CN2CCN(c3cccc4[nH]ccc34)CC2)c1,u,x,2%,-29%,32µM*,56µM*
Cc1cccc(OC(=O)c2nc(SCc3ccccc3F)ncc2Cl)c1,104%,x,0%,139%,148%[59 µM],40%
CCOc1ccc2c(c1)-c1c(ssc1=S)C(C)(C)N2C,10µM*,x,23%,2µM*,4µM*,11µM*
OC(COC(c1ccccc1)c1ccccc1)CN1CCCCC1 (stereo unspecified),-13%,-1%,1%,1%,-11%[59 µM],-1%
O=C1OC(c2ccc(Cl)cc2)=N/C1=C\C=C\c1ccco1,x,u,0%,-10%,14µM*,u
Cc1cc(-c2ccco2)n(CC(=O)NCc2ccco2)n1,1%,x,-6%,31%,50µM*,-24%
Cc1ccc(N2CCN(/N=C/C(Cl)=C/c3ccccc3)CC2)cc1,-11%,-4%,1%,23%,1%,-23%
CCOC(=O)c1c(C)[nH]c(C)c1S(=O)(=O)N(C)CC(=O)NCc1ccc(Cl)cc1,21%,x,11%,51%,-8%[59 µM],-29%
CO/C=C\C=C/c1nnn(-c2ccc(Cl)cc2)n1,-11%,-9%,-15%,44%,50µM*,-6%

# Screening data (PubChem BioAssay)
